Screens deposited in PubChem BioAssay by several laboratories.
The list is not random: actives were taken first. Their share in the collection is about 2.4%.
PPC-1+TRAIL kill – compounds killing PPC-1 cancer cells with TRAIL present (potentiator screen, no TRAIL-free arm) | PPC-1 cells + TRAIL, ATPLite viability luminescence | cell killing (% activity), % at 4 µM or 5 µM | 0.41% of 220,000 active | AID 1443;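 active means cell killing above 50% in the first pass at 4 µM, then a duplicate retest at 5 µM averaging 50% or more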;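 further: plate controls were cells with TRAIL plus DMSO for no effect and medium-only wells lacking cells for full effect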
HSP90 inh – HSP90 refolding inhibition in rabbit reticulocyte lysate; AID 1789; inhibition, % at 5.6 µM; luciferase refolding luminescence, 3 h; 0.91% of 290,000 active;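 active means inhibition above the screen-wide mean plus 3 SD, computed separately per campaign, cut at about 16% in these data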;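 further: 0% = DMSO wells and 100% = 60 µM geldanamycin wells; inhibitors lower the luminescence because luciferase stays unfolded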
STAT1 blocker – inhibitors of IFN-gamma induced STAT1 signaling; AID 920; inhibition, % at 5.5 µM; NIH 3T3 STAT1-luciferase reporter, luminescence; 0.35% of 200,000 active;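 active means inhibition above a set limit, the mean inhibition across all tested compounds plus 3 SD, cut at about 34% in these data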;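 further: 0% = IFN-gamma with DMSO and 100% = IFN-gamma with 300 µM nifuroxazide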
STAT3 blocker – inhibitors of IL-6 induced STAT3 signaling. U3A cells, IL-6 STAT3-luciferase reporter, luminescence; host cell line lacks STAT1. AID 862. inhibition, % at 5.5 µM. 0.89% of 190,000 active;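 active means inhibition above the mean inhibition across all screened compounds plus 3 SD, cut at about 44% in these data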;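 further: 0% = DMSO only wells and 100% = 100 µM nifuroxazide control wells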
HSF1 inh – HSF1 inhibition. 0.77% of 300,000 active. NIH3T3-HGL HSE-luciferase, MG132-induced, luminescence 8 h; active compounds read low. activity change, negative = inhibition, % at 7.5 µM (by protocol). AID 2098;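 active means more than half of replicate wells show activity change below -50%, luminescence cut by over half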;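 further: luciferase reports HSF-1 transcriptional activity via heat shock element; 0% = median of DMSO wells and -100% = zero luminescence signal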
C8 TRAIL sens – sensitizes caspase-8 expressing cells to TRAIL | NB7+C8 cells + TRAIL, ATPlite viability luminescence | inhibition (viability loss, TRAIL sensitization), % at 10 µM | 1% of 360,000 active;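 active means compounds causing at least 50% loss of cell viability in the single-dose screen, relative to plate controls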
An asterisk follows results filed as active; / = no result given.

SMILES	PPC-1+TRAIL kill	HSP90 inh	STAT1 blocker	STAT3 blocker	HSF1 inh	C8 TRAIL sens
COc1ccc(OC)c(S(=O)(=O)Nc2ccc(-c3ccc4nncn4n3)cc2)c1	/	/	/	/	0	66*
Cc1cc(=O)[nH]c2c1c(=O)[nH]n2C1CC(C)N(C)CC1C (centres undefined)	10	-3	-2	10	-57*	6
CCN1C(=O)c2ccccc2S(=O)c2ccc(C(=O)NCc3ccc(OC)cc3)cc21 (centres undefined)	/	5	/	/	-87*	1
CSc1nnc(NC(=O)c2nc(S(=O)(=O)Cc3ccccc3F)ncc2Cl)s1	/	1	/	/	-22	81*
CCc1nc2ccc(C(=O)NCCNC(C)=O)cn2c1N(C)Cc1ccc(OC)cc1	/	/	/	/	/	-3
CC(NNC(=S)N1CCCCCC1)c1ccc2ccccc2n1 (centres undefined)	/	/	/	/	/	-7
COC1=CC(=O)OC(c2cccc(C#N)c2)C1 (centres undefined)	/	/	/	/	/	0
OCC1OC(n2cnc3c(NCc4ccco4)ncnc32)C(O)C1O (centres undefined)	/	/	/	/	/	59*
N=c1oc2cc(O)ccc2cc1C(=O)Nc1ccc(Cl)cc1	/	3	/	/	-7	49*
CC(C)N(Cc1nccn1C)C(=O)c1cc(COc2ccc3ncccc3c2)on1	28	-2	28	38	0	9
CN(C)c1ccc(/C=C2/SC(=O)N(CCN=C3NS(=O)(=O)c4ccccc43)C2=O)cc1	26	-4	-37	-17	6	-3
O=C(Nc1cccnc1)c1ccc(COc2ccccc2Br)o1	4	1	8	21	0	3
O=C(/C=C/c1cccnc1)/C=C/c1cccnc1	29	5	/	/	/	51*
Cc1ccc(-n2nc(C)c3cc(C(=O)O)sc32)cc1	29	-1	12	2	-69*	0
CCOC(=O)N1CCC(Nc2c(-c3ccccc3)c(=O)c2=O)CC1	4	6	4	-10	8	36
COc1ccc(C(=O)Nc2ccccc2C(=O)Nc2cccnc2)cc1	/	-4	/	/	9	53*
COc1cc2c3nnc(-c4ccc(F)cc4)c-3cn(Cc3ccc(C)cc3)c2cc1OC	15	-1	-5	8	-12	84*
Cc1cc(C)n(-c2ccc(C(=O)Nc3ccc(C)c(S(=O)(=O)N4CCOCC4)c3)cc2)n1	22	0	/	/	-6	53*
COc1cccc(N2CCN(c3ncnc4c3cnn4-c3ccc(C)cc3C)CC2)c1	21	-2	-3	43	6	93*
COc1cccc(NS(=O)(=O)c2ccc3c(c2)CCN3C(C)=O)c1	/	7	/	/	-15	6
Cc1cnc(C(=O)Nc2ccccc2-n2cccc2)cn1	21	2	3	-1	-60*	-4
CN(C)CCCN(C(=O)c1ccc(C(=O)c2ccccc2)cc1)c1nc2cc3c(cc2s1)OCO3	/	5	/	/	-44	53*
CCc1ccc(/C(C)=N/NC(=O)c2ccccn2)cc1	11	-2	-8	-12	-1	0
CCc1nc(N)nc(N)c1-c1ccc(Cl)c([N+](=O)[O-])c1	/	/	/	/	-3	80*
COc1ccc(/C=C2\Cc3ccccc3C2=O)cc1OC	12	0	/	/	4	10
SMILES	PPC-1+TRAIL kill	HSP90 inh	STAT1 blocker	STAT3 blocker	HSF1 inh	C8 TRAIL sens
COc1ccccc1NC(=O)Cn1c(=O)c(N(C)C)c(N)n(C)c1=O	9	-1	-1	10	-71*	1
COc1ccc(OC)c(NC(=O)CSc2nc3ccccc3cc2Cc2ccccc2)c1	6	-3	4	0	-54*	0
O=C(CC[C@H]1O[C@@H](n2cnc3c(NC(=O)c4ccccc4)ncnc32)[C@H](O)[C@@H]1O)N[C@@H](CO)c1ccccc1	/	/	/	/	/	-6
COc1ccc(OC)c(/C=N\Nc2nccs2)c1	/	/	/	/	-5	-15
Cc1ccc(F)cc1CNC(=O)c1cc(COc2ccc3ncccc3c2)on1	25	0	17	38	4	15
COc1ccc(CCN2C(=O)COc3ccccc3C2C(=O)NCc2ccccc2)cc1OC (centres undefined)	/	/	/	/	/	6
NC(=O)C1=C(N=C2CCCCC2)CCCC1	/	/	/	/	/	-6
Cc1cccc(C)c1NC(=O)c1cccnc1	/	-2	/	/	-67*	6
CCOc1ccccc1OCCOCCOc1c(Cl)cccc1Cl	-1	-7	-4	-7	-53*	1
O=[N+]([O-])c1ccccc1CCc1cnc(Cl)s1	/	1	/	/	-63*	-3
O=C(COc1ccc2ccccc2c1Br)N1CCCCC1	/	2	/	/	16	21
O=C(/C=C/c1ccco1)Nc1ccccc1C(=O)O	20	7	-14	20	2	48*
C[C@H](CO)N1C[C@H](C)[C@@H](CN(C)Cc2ccc3c(c2)OCO3)Oc2cc(Br)ccc2S1(=O)=O	/	/	/	/	/	20
COc1cccc(-c2cc3nc(-c4ccccc4)cc(N4CCN(C(=O)c5ccoc5)CC4)n3n2)c1	/	/	/	/	/	79*
COC(=O)C(C)N1C(=O)S/C(=C\c2cc(C)n(-c3ccccn3)c2C)C1=O (centres undefined)	31	13	-27	4	6	60*
CCOC(=O)CN1C(=O)SC(CC(=O)Nc2nccs2)C1=O (centres undefined)	11	3	2	4	1	60*
O=C(Nc1ccc(N2CCOCC2)c(F)c1)c1cccs1	/	3	/	/	22	56*
CCOC(=O)c1ccc(NC(=S)N2CCN(S(C)(=O)=O)CC2)cc1	-7	10	-1	-3	-46	3
Cc1cccc(C)c1NC(=O)C(c1ccnc2ccccc12)N1CCN(C)CC1 (centres undefined)	/	/	/	/	/	7
COc1ccc(Nc2cc3n(c(=O)n2)CCc2cc(OC)c(OC)cc2-3)cc1	/	2	/	/	-16	4
CN(C(=O)c1cccc(NC(=O)Cc2ccc(NC(=O)C3CCCN(S(=O)(=O)c4cccc([N+](=O)[O-])c4)C3)cc2)c1)C1CCC1 (centres undefined)	/	/	/	/	/	-3
C=CCSc1nc2c(N)ncnc2n1C1OC(CO)C(O)C1O (centres undefined)	/	/	/	/	/	-1
CCCCc1ccc(NC(=O)c2ccc(N(C)S(C)(=O)=O)cc2)cc1	17	1	/	/	-2	53*
CC(=O)N1CCN(S(=O)(=O)c2cccc(C(=O)OCc3ccc(C(C)(C)C)cc3)c2)CC1	/	/	/	/	/	17
Oc1ccc(-c2sc(Nc3ccccc3)n[n+]2-c2ccc(F)cc2)cc1	/	-4	/	/	9	2
COc1ccc(C(O)c2nc(-c3cccc4cccnc34)cs2)cc1 (centres undefined)	/	/	/	/	/	-5
Cc1ccc(C2=NN(C(=O)CCl)C(c3ccco3)C2)o1 (centres undefined)	/	-2	/	/	9	92*
CC(=O)c1c(O)cc2c3c1OC(C)(C)C1CCC(C)(CC31)O2 (centres undefined)	/	/	/	/	/	16
Cc1ccc(C(=O)Nc2sc3c(c2C#N)CCCCC3)cc1C	13	0	-37	-21	6	6
